Assay [1] is described as follows: Drug repurposing screens with cells derived from glioblastoma tumor samples (AID 1345199). Also: nearly all actives have a fitted effect of over 40% in size. Also: potency is read from the fitted curve at half-maximal effect. As to activity, negative = cell killing: % is scaled to controls: 0 for no effect and ±100 for the full control effect. The settings on record: GBM patient neurospheres viability, ATP luminescence, 48 h. The procedure, abridged: (§1)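 Primary testing used CD133+ neurospheres from four GBM patients, seven concentrations, 48 h exposure and ATP-based viability; confirmation added three slower-growing patient lines.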

In assay [2] the test system is astro (control astrocytes). The assay is described as above. Conditions: viability, ATP luminescence, 48 h; series mostly up to 45.9 µM. The procedure, abridged:
as §1

Assay [3] concerns the target Nuclear receptor subfamily 1 group I member 2 (Rattus norvegicus) (UniProt Q9R1A7). As to the kind of experiment: qHTS assay for small molecule activators of the rat pregnane X receptor (rPXR) signaling pathway (AID 651751; call rule not given here; also: 0% is about no effect). Conditions: rPXR reporter cells, luciferase (One-Glo), 24 h.
A short description of assay [4]: qHTS assay for small molecule activators of the human pregnane X receptor (PXR) signaling pathway (AID 720659; call rule not given here; also: 0% is about no effect). The settings on record: DPX-2 HepG2 CYP3A4-luciferase, 24 h; series mostly up to 92.3 µM. On the technique in general: Quantitative high-throughput screening tests each substance at several concentrations.
Where [5] appears, read: at 45.9 µM (top of the series), tumour line B.
Where [6] appears, read: at 45.9 µM (top of the series), tumour line D.
Where [7] appears, read: at 46.1 µM (top of the series), tumour line C.
Where [8] appears, read: at 46 µM (top of the series), tumour line A.

Values joined by “and” are separate entries in the source; they are usually repeats but may differ in a detail not shown here. Equal entries are not always repeated. A number with no mark means an inactive call. Inconclusive results are not listed. Active and inactive are the calls of the source. Unless noted, calls follow the shape of the dose curve; as a rule, active = well fitted inhibition curve with a large enough effect; inconclusive = small, poorly fitted or top-dose-only effect; inactive = flat fitted curve, though single readings scatter.

Sequence of Nuclear receptor subfamily 1 group I member 2 (Rattus norvegicus) (Q9R1A7 whole entry, looked up): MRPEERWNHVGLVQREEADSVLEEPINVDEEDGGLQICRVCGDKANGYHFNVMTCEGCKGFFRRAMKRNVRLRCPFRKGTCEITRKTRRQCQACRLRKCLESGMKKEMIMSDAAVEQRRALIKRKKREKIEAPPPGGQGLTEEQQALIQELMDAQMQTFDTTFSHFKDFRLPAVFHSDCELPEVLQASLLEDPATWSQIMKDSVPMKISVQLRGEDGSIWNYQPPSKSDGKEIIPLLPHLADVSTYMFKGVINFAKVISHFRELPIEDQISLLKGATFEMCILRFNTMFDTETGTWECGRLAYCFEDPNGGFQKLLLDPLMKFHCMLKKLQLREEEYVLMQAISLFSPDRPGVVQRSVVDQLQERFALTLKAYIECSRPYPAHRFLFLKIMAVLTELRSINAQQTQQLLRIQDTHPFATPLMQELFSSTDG

Consider `CN(C)[C@H](Cc1ccccc1)c1ccccc1`, for which the activity, negative = cell killing in assay [1] (setting [5]) is -3.48%; in assay [1] (setting [6]) it was -20.8%; in assay [1] (setting [7]), -18.9%. Further, the Potency in assay [1] (tumour line A) was 20 µM (active). For the same molecule, in assay [2], the Potency entry is “inactive”.
Turning to `CC1(C)[C@H](C=C(Cl)Cl)[C@H]1C(=O)OCc1c(F)c(F)cc(F)c1F`, the activity, negative = cell killing was -3.56% in assay [1] (setting [5]), -11.5% in assay [1] (setting [6]), -26.8% in assay [1] (setting [8]) and -13.8% in assay [1] (setting [7]). The Potency result in assay [2] is “inactive”.
On to `OC[C@@H](O)[C@H]1O[C@@H]2O[C@@H](C(Cl)(Cl)Cl)O[C@@H]2[C@H]1O`, for which the activity, negative = cell killing in assay [1] (setting [5]) was -12.9%; in assay [1] (setting [6]) it was -1.55%; in assay [1] (setting [8]), -29.4%; in assay [1] (setting [7]), 7.8%. Further, in assay [2], the Potency entry was “inactive”.
On to `O=C/C=C/c1ccccc1`, for which the activity, negative = cell killing was 0.0687% in assay [1] (setting [5]), -9.63% in assay [1] (setting [6]), -23.4% in assay [1] (setting [8]) and 1.48% in assay [1] (setting [7]). For the same molecule, the Potency result in assay [2] is “inactive”. Besides, the max response in assay [3] is -2.3% and 9.18%. In addition, in assay [4], the molecule was called inactive.
For the molecule `ClCC1CO1` (configuration not stated), the activity, negative = cell killing is -15% in assay [1] (setting [5]), -9.19% in assay [1] (setting [6]), -27.8% in assay [1] (setting [8]) and -16.2% in assay [1] (setting [7]). Besides, the Potency entry in assay [2] is “inactive”. The max response in assay [3] is 1.11%. Moreover, the result in assay [4] was inactive.
As for `O=c1[nH]cc(N(CCCl)CCCl)c(=O)[nH]1`, the results for the activity, negative = cell killing in assay [1] (setting [5]), in assay [1] (setting [6]) and in assay [1] (setting [7]) were -11%, -17.9% and -21.9%, respectively. Further, the Potency entry in assay [2] is “inactive”.
Regarding `CC[C@H]1[C@@H]2C[C@H]3[C@@H]4N(C)c5ccccc5[C@]45C[C@@H](C2[C@H]5O)N3[C@@H]1O` (some centres not stated), the activity, negative = cell killing in assay [1] (at 20 µM (top of the series), tumour line C) was 5.4%; in assay [1] (at 21.2 µM (top of the series), tumour line B) it was 2.75%; in assay [1] (at 21.2 µM (top of the series), tumour line D) it was 6.31%. Moreover, in assay [2], the Potency result is “inactive”.
Take `C[C@@H](Cc1ccccc1)N(C)C`: the activity, negative = cell killing in assay [1] (setting [5]) is -4.88%; in assay [1] (setting [6]) it was -10.7%; in assay [1] (setting [7]), -6.52%. For the same molecule, the Potency entry in assay [2] is “inactive”.
For `O=P(O)(O)C(Cl)(Cl)P(=O)(O)O`, in that order: 1.35%, -11.3%, -5.59% and “inactive”.
Regarding `NCC(O)c1cccc(O)c1` (configuration not stated), the figures for the activity, negative = cell killing in assay [1] (setting [5]), in assay [1] (setting [6]) and in assay [1] (setting [7]) were -9.47%, -16.5% and -10.7%, respectively. Moreover, in assay [2], the Potency entry is “inactive”.
For `O=c1[nH]c(=O)n(Cl)c(=O)n1Cl`, the activity, negative = cell killing in assay [1] (setting [5]) is -3.23%; in assay [1] (setting [6]), -0.766%; in assay [1] (setting [8]) it was -8.9%; in assay [1] (setting [7]), 7.98%. In addition, the Potency result in assay [2] is “inactive”. The max response in assay [3] was -4.63%. For the same molecule, in assay [4], the call was inactive.
As for `CCC1(c2ccccc2)C(=O)NC(=O)N(C(=O)c2ccccc2)C1=O` (configuration not stated), the activity, negative = cell killing in assay [1] (setting [5]) is -17.6%; in assay [1] (setting [6]), -13.8%; in assay [1] (setting [7]), -23.5%. Also, in assay [2], the Potency entry is “inactive”.
For `CCCCNCC(O)c1ccc(O)cc1` (configuration not stated), in that order: -14.1%, -0.799%, 1.33% and “inactive”.
Consider `C=CCN1CC[C@]23c4c5ccc(O)c4O[C@H]2[C@@H](O)C=C[C@H]3[C@H]1C5`, for which the figures for the activity, negative = cell killing in assay [1] (setting [5]), in assay [1] (setting [6]) and in assay [1] (setting [7]) were -22.5%, 3.8% and -4.91%, respectively. Further, the Potency entry in assay [2] was “inactive”.
For `[O]=[Cd]`, the activity, negative = cell killing in assay [1] (setting [5]) was -6.73%; in assay [1] (setting [6]), 0.985%; in assay [1] (setting [8]), -15%; in assay [1] (setting [7]), -5.34%. The Potency result in assay [2] was “inactive”. Moreover, in assay [3], the max response is 0.17%. Also, in assay [4], the molecule was classed as inactive.
As to `ClC=C(Cl)Cl`, the activity, negative = cell killing in assay [1] (setting [5]) is -0.797%; in assay [1] (setting [6]), -16.6%; in assay [1] (setting [8]), -33.6%; in assay [1] (setting [7]), -1.4%. The Potency entry in assay [2] was “inactive”. Moreover, the max response in assay [3] is 1.22% and -1.96%. The result in assay [4] was inactive.
As to `Cc1ccccc1-n1c(CF)nc2ccc(N)cc2c1=O`, the activity, negative = cell killing in assay [1] (setting [5]) is -13.6%; in assay [1] (setting [6]) it was 0.0058%; in assay [1] (setting [7]), -23.5%. Also, the Potency entry in assay [2] was “inactive”.
Take `Oc1cc(Cl)c(Cl)cc1Cl`: the activity, negative = cell killing in assay [1] (setting [5]) was -12.6%; in assay [1] (setting [6]), -21.4%; in assay [1] (setting [8]), -39.7%; in assay [1] (setting [7]) it was -1.02%. The Potency result in assay [2] was “inactive”. In addition, the max response in assay [3] is 6.93% and 2.63%. Also, the result in assay [4] was inactive.
With `C#CC(C)(O)CC` (configuration not stated), the values for the activity, negative = cell killing in assay [1] (setting [5]), in assay [1] (setting [6]) and in assay [1] (setting [7]) were -22.2%, -11.4% and -2.82%, respectively. In assay [2], the Potency entry was “inactive”.

Values taken from PubChem BioAssay (NCATS).
